Reference: PubChem BioAssay (NCATS)
Records with an inconclusive call do not appear. The source made the active and inactive calls. Calls come from the whole dose curve; as a rule, active = well fitted inhibition curve with a large enough effect; inconclusive = small, poorly fitted or top-dose-only effect; inactive = flat fitted curve, though single readings scatter.

Assays:
Assay in all cases: qHTS profiling for inhibitors of Plasmodium falciparum proliferation (AID 504749); note: nearly all actives have a fitted effect of over 60% in size
Conditions in all cases: P. falciparum in erythrocytes, SYBR Green DNA, 72 h; series mostly up to 28.7 µM
CP211 = tested on: CP211
In short: (§1)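 P. falciparum-infected erythrocytes (0.3% parasitemia, 2.5% hematocrit) incubated with compound 72 h at 37 C, 5% CO2. Parasite DNA detected by SYBR Green after lysis, overnight at room temperature; normalised to 0.29 uM artemisinin and DMSO.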

CP215 = tested on: CP215
In short: as §1

CP217 = tested on: CP217
In short: as §1

CP237 = tested on: CP237
In short: as §1

CP250 = tested on: CP250
In short: as §1

CP252 = tested on: CP252
In short: as §1

CP260 = tested on: CP260
In short: as §1

CP262 = tested on: CP262
In short: as §1

CP265 = tested on: CP265
In short: as §1

CP266 = tested on: CP266
In short: as §1

CP268 = tested on: CP268
In short: as §1

CP269 = tested on: CP269
In short: as §1

CP286 = tested on: CP286
In short: as §1

CP291 = tested on: CP291
In short: as §1

CP297 = tested on: CP297
In short: as §1

CP305 = tested on: CP305
In short: as §1

CP315 = tested on: CP315
In short: as §1

CP238 = tested on: CP238
In short: as §1

CP247 = tested on: CP247
In short: as §1

CP256 = tested on: CP256
In short: as §1

Measured: Potency
Potency is the fitted concentration of half-maximal effect.

CC[N+]1(CCOC(=O)C(O)(c2ccccc2)c2ccccc2)CCCCC1
inactive: CP211 | CP215 | CP217 | CP237 | CP250 | CP252 | CP260 | CP262 | CP265 | CP266 | CP268 | CP269 | CP286 | CP291 | CP297 | CP305 | CP315

CC(C)NC(C)Cc1ccc(I)cc1 (stereo unspecified)
inactive: CP211 | CP217 | CP238 | CP247 | CP250 | CP252 | CP256 | CP260 | CP262 | CP265 | CP266 | CP269 | CP286 | CP291 | CP305 | CP315

CC(=O)[O][Hg][c]1ccccc1
active: CP211 15.1 µM | CP215 6.01 µM | CP217 7.08 µM | CP237 4.47 µM | CP238 5.62 µM | CP247 5.62 µM | CP250 7.08 µM | CP252 8.91 µM | CP256 8.91 µM | CP260 3.98 µM | CP265 8.91 µM | CP268 4.78 µM | CP269 4.78 µM | CP286 3.55 µM | CP291 4.26 µM | CP297 13.5 µM | CP305 4.26 µM

CN[C@@H]1C[C@@H](c2ccc(Cl)c(Cl)c2)c2ccccc21
inactive: CP238 | CP250 | CP297 | CP315
active: CP286 12.6 µM

Cc1ccc(Cl)c(O)c1
inactive: CP211 | CP215 | CP217 | CP237 | CP238 | CP247 | CP250 | CP252 | CP256 | CP260 | CP262 | CP265 | CP266 | CP268 | CP269 | CP286 | CP291 | CP297 | CP305 | CP315

NC(=O)CN1CC(O)CC1=O (stereo unspecified)
inactive: CP211 | CP215 | CP217 | CP237 | CP238 | CP247 | CP250 | CP252 | CP256 | CP260 | CP262 | CP265 | CP266 | CP268 | CP269 | CP286 | CP291 | CP297 | CP305 | CP315

CN1C2CCC1CC(OC(=O)c1cc(Cl)cc(Cl)c1)C2 (stereo unspecified)
inactive: CP211 | CP215 | CP217 | CP237 | CP238 | CP247 | CP250 | CP252 | CP256 | CP260 | CP262 | CP265 | CP266 | CP268 | CP269 | CP286 | CP291 | CP305 | CP315

COC(C)(C)CCCC(C)C/C=C/C(C)=C/C(=O)OC(C)C (stereo unspecified)
inactive: CP238 | CP262 | CP315
active: CP237 12.6 µM | CP265 11.2 µM

CCCCc1ccc(C(=O)O)nc1
inactive: CP211 | CP215 | CP217 | CP237 | CP238 | CP247 | CP250 | CP252 | CP256 | CP260 | CP262 | CP265 | CP266 | CP268 | CP269 | CP286 | CP291 | CP297 | CP305 | CP315

COC(=O)[C@@H](N)CCCN=C(N)N[N+](=O)[O-]
inactive: CP211 | CP215 | CP217 | CP237 | CP238 | CP247 | CP250 | CP252 | CP256 | CP260 | CP262 | CP265 | CP266 | CP268 | CP269 | CP286 | CP291 | CP297 | CP305 | CP315

O=C(O)COc1ccccc1
inactive: CP211 | CP215 | CP217 | CP237 | CP238 | CP247 | CP250 | CP252 | CP256 | CP260 | CP262 | CP265 | CP266 | CP268 | CP269 | CP286 | CP291 | CP297 | CP305 | CP315

C[C@]12CCC(=O)C(O)=C1CC[C@@H]1[C@H]3CCC(=O)[C@@]3(C)CC[C@@H]12
inactive: CP211 | CP215 | CP217 | CP237 | CP238 | CP247 | CP252 | CP260 | CP262 | CP266 | CP268 | CP269 | CP286 | CP291 | CP297 | CP305 | CP315

CC(=O)OCC1=C(C(=O)O)N2C(=O)[C@@H](N)[C@@H]2SC1
inactive: CP211 | CP215 | CP237 | CP260 | CP262 | CP266 | CP268 | CP269 | CP286 | CP291 | CP297 | CP305 | CP315

C#CC1(O)CCC2C3CCC4=CC(=O)CCC4(C)C3CCC21C (stereo unspecified)
inactive: CP211 | CP215 | CP217 | CP237 | CP238 | CP247 | CP250 | CP252 | CP256 | CP260 | CP262 | CP265 | CP266 | CP268 | CP269 | CP286 | CP291 | CP297 | CP305 | CP315

CN(C)[C@@H]1C(=O)C(C(N)=O)=C(O)[C@@]2(O)C(=O)C3=C(O)c4c(O)cccc4[C@@](C)(O)[C@H]3[C@H](O)[C@@H]12
inactive: CP211 | CP217 | CP238 | CP247 | CP250 | CP265 | CP266 | CP268 | CP269 | CP291 | CP305 | CP315

O=C(O)C(Cl)Cl
inactive: CP211 | CP215 | CP217 | CP237 | CP238 | CP247 | CP250 | CP252 | CP256 | CP260 | CP262 | CP265 | CP266 | CP268 | CP269 | CP286 | CP291 | CP297 | CP305 | CP315

COC(=O)c1cncn1C(C)c1ccccc1 (stereo unspecified)
inactive: CP211 | CP215 | CP262 | CP266 | CP268 | CP269 | CP291 | CP297 | CP305 | CP315

NC1=NC(=O)N2CC12 (stereo unspecified)
inactive: CP215 | CP238 | CP250 | CP252 | CP266 | CP297 | CP315
active: CP260 10 µM

O=[N+]([O-])c1ccc([As](=O)(O)O)cc1
active: CP211 7.57 µM | CP215 7.57 µM | CP217 7.94 µM | CP237 7.94 µM | CP238 11.2 µM | CP250 7.08 µM | CP252 7.08 µM | CP256 10 µM | CP260 7.08 µM | CP262 8.49 µM | CP265 10 µM | CP268 13.5 µM | CP269 6.01 µM | CP286 7.94 µM | CP291 8.49 µM | CP297 10.7 µM | CP305 7.57 µM | CP315 12 µM

CCCCCCCCCCCCCCCC[N+](C)(C)C
active: CP211 13.5 µM | CP237 7.08 µM | CP250 8.91 µM | CP260 5.62 µM | CP265 11.2 µM | CP268 13.5 µM | CP286 5.01 µM | CP291 13.5 µM | CP297 13.5 µM

c1ccc(C2(c3ccccc3)CC2C2=NCCN2)cc1 (stereo unspecified)
inactive: CP211 | CP215 | CP217 | CP237 | CP238 | CP247 | CP250 | CP252 | CP262 | CP265 | CP268 | CP269 | CP291 | CP297 | CP305 | CP315

C1CCC(NC2CCCCC2)CC1
inactive: CP211 | CP215 | CP217 | CP237 | CP238 | CP247 | CP250 | CP252 | CP260 | CP262 | CP265 | CP266 | CP268 | CP269 | CP286 | CP291 | CP297 | CP305 | CP315

C=CCN1CC[C@]23CCCCC2[C@H]1Cc1ccc(O)cc13 (stereo partly specified)
inactive: CP211 | CP215 | CP217 | CP238 | CP247 | CP250 | CP252 | CP256 | CP260 | CP262 | CP265 | CP266 | CP268 | CP269 | CP286 | CP291 | CP297 | CP305 | CP315

Cc1cc(O)ccc1Cl
inactive: CP211 | CP215 | CP217 | CP237 | CP238 | CP247 | CP250 | CP252 | CP256 | CP260 | CP262 | CP265 | CP266 | CP268 | CP269 | CP286 | CP291 | CP297 | CP305 | CP315

CCCN1CCC[C@H](c2cccc(O)c2)C1
inactive: CP211 | CP215 | CP217 | CP238 | CP250 | CP252 | CP256 | CP260 | CP262 | CP265 | CP266 | CP268 | CP269 | CP286 | CP291 | CP305 | CP315

CCCCCCCCCC(CC)c1ccc(S(=O)(=O)O)cc1 (stereo unspecified)
inactive: CP211 | CP215 | CP217 | CP237 | CP238 | CP247 | CP250 | CP252 | CP256 | CP260 | CP262 | CP265 | CP268 | CP269 | CP286 | CP291 | CP297 | CP305 | CP315
